From PubChem BioAssay (EPA / NIEHS)
Calls of active or inactive are those of the source. The calls were made as follows: active = hit-call score of the fitted dose curve at least 0.9, where 1 is the maximum; inactive = score below 0.9.

How the values were obtained:
[1] = read-out: urokinase plasminogen activator (uPA), PLAU (gene 5328); test: BSK_KF3CT_uPA: BioMAP Diversity Plus: KF3CT Assay for urokinase plasminogen activator (uPA) Biomarker Activity (AID 2283075); conditions: primary human keratinocytes with fibroblasts; actives raise or lower the signal
Summary of the method: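 Human keratinocyte plus foreskin fibroblast primary co-culture exposed to chemical for 24 h. uPA levels were quantified by ELISA, and activity was fitted bidirectionally against a DMSO negative-control baseline.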

CD40, CD40 (gene 958) [2] = test: BSK_LPS_CD40: BioMAP Diversity Plus: LPS Assay for CD40 Biomarker Activity (AID 2283076); conditions: primary human HUVEC with PBMC; actives raise or lower the signal
Summary of the method: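 In the LPS system of human endothelial cells with peripheral blood mononuclear cells, CD40 levels were read by ELISA 24 h post-treatment. Signal changes in either direction were fitted against the DMSO baseline, with parallel SRB protein staining.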

[3] = read-out: E-selectin (Homo sapiens) (UniProt P16581); test: BSK_LPS_Eselectin: BioMAP Diversity Plus: LPS Assay for Eselectin Biomarker Activity (AID 2283077); conditions: primary human HUVEC with PBMC; actives raise or lower the signal
Summary of the method: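 E-selectin ELISA on LPS-stimulated endothelial cell/PBMC co-cultures, read 24 h post-treatment; gains and losses fitted against DMSO. Parallel SRB staining (0.1% SRB after 10% TCA fixation, 560 nm) flags overt cytotoxicity.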

[4] = read-out: Interleukin-8 (IL8), CXCL8 (gene 3576); test: BSK_LPS_IL8: BioMAP Diversity Plus: LPS Assay for Interleukin-8 (IL8) Biomarker Activity (AID 2283078); conditions: primary human HUVEC with PBMC; actives raise or lower the signal
Summary of the method: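 ELISA read-out of IL-8 after 24 h chemical treatment of LPS-activated endothelial/PBMC human primary co-cultures. Changes either up or down relative to DMSO; overt cytotoxicity checked by sulforhodamine B staining in parallel wells.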

[5] = BSK_LPS_SRB: Viability Assessment in the BioMAP Diversity Plus: LPS Assay (AID 2283079); conditions: primary human HUVEC with PBMC;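 also: total protein by sulforhodamine B absorbance as a cytotoxicity measure; measured one day after compound addition; fitted in both directions against DMSO so loss or gain of signal counts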
Summary of the method: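 SRB viability endpoint: cells fixed with 10% TCA, stained with 0.1% SRB, read at 560 nm, 24 h post-dose. HUVEC/PBMC co-culture; signal change in either direction scored relative to DMSO.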

[6] = read-out: Interleukin-1 alpha (IL1a), IL1A (gene 3552); test: BSK_LPS_IL1a: BioMAP Diversity Plus: LPS Assay for Interleukin-1 alpha (IL1a) Biomarker Activity (AID 2283080); conditions: primary human HUVEC with PBMC; actives raise or lower the signal
Summary of the method: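 Readout is IL-1a level by ELISA, 24 h post-dose, fitted as gain or loss relative to DMSO. System: LPS-activated human primary co-culture of vascular endothelium and peripheral blood mononuclear cells, with parallel SRB total-protein cytotoxicity.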

[7] = read-out: Monocyte Chemoattractant Protein-1 (MCP1), CCL2 (gene 6347); test: BSK_LPS_MCP1: BioMAP Diversity Plus: LPS Assay for Monocyte Chemoattractant Protein-1 (MCP1) Biomarker Activity (AID 2283081); conditions: primary human HUVEC with PBMC; actives raise or lower the signal
Summary of the method: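 Secreted MCP-1 read by ELISA at 24 h post-dosing in an LPS-activated co-culture of endothelial cells with peripheral blood mononuclear cells. Fits run in both directions, DMSO as baseline; parallel SRB staining tracks overt cytotoxicity.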

[8] = BSK_LPS_PGE2: BioMAP Diversity Plus: LPS Assay for Prostaglandin E2 (PGE2) Biomarker Activity (AID 2283082); conditions: primary human HUVEC with PBMC; actives raise or lower the signal
Summary of the method: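 Endpoint derived from bidirectional curve fitting versus DMSO of ELISA-measured PGE2 in LPS-stimulated human primary vascular co-culture (HUVEC with PBMC) harvested at 24 h.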

[9] = read-out: Macrophage colony-stimulating factor (MCSF), CSF1 (gene 1435); test: BSK_LPS_MCSF: BioMAP Diversity Plus: LPS Assay for Macrophage colony-stimulating factor (MCSF) Biomarker Activity (AID 2283083); conditions: primary human HUVEC with PBMC; actives raise or lower the signal
Summary of the method: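 Bidirectional fitting against DMSO was applied to M-CSF levels read by ELISA at 24 h post-dose. The system pairs human umbilical vein endothelium with peripheral blood mononuclear cells; parallel SRB staining tracked cytotoxicity.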

[10] = read-out: Tissue Factor, F3 (gene 2152); test: BSK_LPS_TissueFactor: BioMAP Diversity Plus: LPS Assay for Tissue Factor Biomarker Activity (AID 2283084); conditions: primary human HUVEC with PBMC; actives raise or lower the signal
Summary of the method: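 Compound was added to an endothelial cell/PBMC co-culture, and after 24 h tissue factor (CD142) was read by ELISA. Gain or loss of signal was fitted against a DMSO baseline, and parallel SRB staining (560 nm) tracked overt cytotoxicity.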

[11] = read-out: Tumor necrosis factor (Homo sapiens) (UniProt P01375); test: BSK_LPS_TNFa: BioMAP Diversity Plus: LPS Assay for Tumour Necrosis Factor alpha (TNFa) Biomarker Activity (AID 2283085); conditions: primary human HUVEC with PBMC; actives raise or lower the signal
Summary of the method: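 Primary human vascular co-culture of HUVEC and PBMC; TNFa ELISA 24 h after treatment, analysed as increase or decrease relative to DMSO control.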

[12] = read-out: Vascular cell adhesion molecule 1 (VCAM1), VCAM1 (gene 7412); test: BSK_LPS_VCAM1: BioMAP Diversity Plus: LPS Assay for Vascular cell adhesion molecule 1 (VCAM1) Biomarker Activity (AID 2283086); conditions: primary human HUVEC with PBMC; actives raise or lower the signal
Summary of the method: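 Primary human vascular co-culture (umbilical vein endothelium plus PBMC) stimulated with LPS received chemical; 24 h later VCAM-1 was read by ELISA. Overt cytotoxicity was assessed by sulforhodamine B staining of parallel cultures at the same time point.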

CD38, CD38 (gene 952) = test: BSK_SAg_CD38: BioMAP Diversity Plus: SAg Assay for CD38 Biomarker Activity (AID 2283087); conditions: primary human HUVEC with PBMC; actives raise or lower the signal
Summary of the method: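 Fluorescence ELISA of cell-surface CD38 served as the read-out, with either increase or decrease fitted against DMSO controls. Cells were a human umbilical vein endothelium plus PBMC co-culture under SEB/TSST-1 stimulation, measured 24 h after dosing.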

CD40, CD40 (gene 958) [13] = test: BSK_SAg_CD40: BioMAP Diversity Plus: SAg Assay for CD40 Biomarker Activity (AID 2283088); conditions: primary human HUVEC with PBMC; actives raise or lower the signal
Summary of the method: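 CD40 is measured by fluorescence ELISA in an endothelial/PBMC primary human co-culture at 24 h post-dose. Fitting is bidirectional, DMSO baseline. Parallel SRB staining (560 nm) flags cytotoxicity.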

CD69, CD69 (gene 969) = test: BSK_SAg_CD69: BioMAP Diversity Plus: SAg Assay for CD69 Biomarker Activity (AID 2283089); conditions: primary human HUVEC with PBMC; actives raise or lower the signal;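 as to AC50: cell surface CD69 protein quantified by ELISA with fluorescence detection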
Summary of the method: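 Endothelial/PBMC co-culture; chemical added; 24 h incubation; CD69 ELISA with fluorescence detection; bidirectional fit vs DMSO.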

[14] = read-out: Monocyte Chemoattractant Protein-1 (MCP1), CCL2 (gene 6347); test: BSK_SAg_MCP1: BioMAP Diversity Plus: SAg Assay for Monocyte Chemoattractant Protein-1 (MCP1) Biomarker Activity (AID 2283090); conditions: primary human HUVEC with PBMC; actives raise or lower the signal
Summary of the method: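 MCP-1 levels in the endothelial–PBMC SAg co-culture were quantified by ELISA at 24 h post-dosing; both increases and decreases versus DMSO scored. Cytotoxicity monitored by SRB total protein in parallel cultures.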

[15] = read-out: E-selectin (Homo sapiens) (UniProt P16581); test: BSK_SAg_Eselectin: BioMAP Diversity Plus: SAg Assay for Eselectin Biomarker Activity (AID 2283091); conditions: primary human HUVEC with PBMC; actives raise or lower the signal
Summary of the method: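 Cell-surface E-selectin is read by ELISA at 24 h in the SAg co-culture of HUVEC and PBMC. Curves are fitted in both directions relative to DMSO. Parallel SRB total-protein staining tracks overt toxicity.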

[16] = read-out: Monokine induced gamma interferon (MIG), CXCL9 (gene 4283); test: BSK_SAg_MIG: BioMAP Diversity Plus: SAg Assay for Monokine induced gamma interferon (MIG) Biomarker Activity (AID 2283092); conditions: primary human HUVEC with PBMC; actives raise or lower the signal
Summary of the method: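 Measures CXCL9 protein by ELISA in a human vascular primary-cell co-culture (umbilical vein endothelium with PBMC) 24 h after chemical addition. Activity is scored up or down from the DMSO control.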

[17] = BSK_SAg_PBMCCytotoxicity: PBMC Cytotoxicity Assessment in the BioMAP Diversity Plus: SAg Assay (AID 2283093); conditions: primary human HUVEC with PBMC;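 also: PBMC viability measured as Alamar Blue reduction fluorescence at 546/580 nm; fitted both ways against DMSO so a hit may be loss or gain of signal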;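 as to AC50: PBMC superantigen activated with SEB plus TSST-1 one hour after compound addition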
Summary of the method: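 Human umbilical vein endothelial cells co-cultured with PBMC; PBMC (75,000/well) pre-treated with compound 1 h, then activated with SEB and TSST-1 (20 ng/mL final each) for 90 h. Alamar Blue added 6 h, fluorescence 546/580 nm; bidirectional fit versus DMSO.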

[18] = read-out: Interleukin-8 (IL8), CXCL8 (gene 3576); test: BSK_SAg_IL8: BioMAP Diversity Plus: SAg Assay for Interleukin-8 (IL8) Biomarker Activity (AID 2283094); conditions: primary human HUVEC with PBMC; actives raise or lower the signal
Summary of the method: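 In this co-culture of human umbilical vein endothelium with peripheral blood mononuclear cells, IL-8 is assayed by ELISA at 24 h. DMSO serves as baseline for bidirectional curve fitting.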

Measured: AC50

Tumor necrosis factor (Homo sapiens), sequence (P01375 whole entry, looked up): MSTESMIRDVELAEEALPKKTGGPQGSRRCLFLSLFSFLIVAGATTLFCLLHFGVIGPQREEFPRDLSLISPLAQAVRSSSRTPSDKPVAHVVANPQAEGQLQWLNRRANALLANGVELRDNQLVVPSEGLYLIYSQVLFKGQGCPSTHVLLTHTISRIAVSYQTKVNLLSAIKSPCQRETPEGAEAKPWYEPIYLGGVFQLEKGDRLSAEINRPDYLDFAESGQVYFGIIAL
E-selectin (Homo sapiens), sequence (P16581 whole entry, looked up): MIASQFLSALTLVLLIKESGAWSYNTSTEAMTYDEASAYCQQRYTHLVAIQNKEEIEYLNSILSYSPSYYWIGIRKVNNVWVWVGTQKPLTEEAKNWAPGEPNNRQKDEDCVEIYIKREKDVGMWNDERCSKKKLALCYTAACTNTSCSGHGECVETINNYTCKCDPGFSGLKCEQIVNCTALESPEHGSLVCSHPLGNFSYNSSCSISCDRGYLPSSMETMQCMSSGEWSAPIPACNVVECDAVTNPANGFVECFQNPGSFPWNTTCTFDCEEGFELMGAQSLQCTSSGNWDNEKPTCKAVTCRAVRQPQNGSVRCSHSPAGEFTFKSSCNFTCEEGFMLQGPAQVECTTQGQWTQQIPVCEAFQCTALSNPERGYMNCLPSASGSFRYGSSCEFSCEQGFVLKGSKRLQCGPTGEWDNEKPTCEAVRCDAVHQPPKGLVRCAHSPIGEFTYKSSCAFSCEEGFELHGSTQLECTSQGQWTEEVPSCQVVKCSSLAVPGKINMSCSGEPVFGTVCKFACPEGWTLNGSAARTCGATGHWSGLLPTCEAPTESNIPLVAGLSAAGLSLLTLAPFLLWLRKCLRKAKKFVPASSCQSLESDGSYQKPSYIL

CN(C)C(=S)S
active: [17] 0.148 µM
inactive: [1] | CD40, CD40 (gene 958) [2] | [3] | [4] | [5] | [6] | [7] | [8] | [9] | [10] | [11] | [12] | CD38, CD38 (gene 952) | CD40, CD40 (gene 958) [13] | CD69, CD69 (gene 969) | [14] | [15] | [16] | [18]

CCOC(=O)C(SP(=S)(OC)OC)c1ccccc1 (stereo not given)
active: [12] 14.6 µM | CD38, CD38 (gene 952) 20 µM | CD69, CD69 (gene 969) 20 µM
inactive: [1] | CD40, CD40 (gene 958) [2] | [3] | [4] | [5] | [6] | [7] | [8] | [9] | [10] | [11] | CD40, CD40 (gene 958) [13] | [14] | [15] | [16] | [17] | [18]

CCCCCCCCCCCCN(C)C
inactive: [1] | CD40, CD40 (gene 958) [2] | [3] | [4] | [5] | [6] | [7] | [8] | [9] | [10] | [11] | [12] | CD38, CD38 (gene 952) | CD40, CD40 (gene 958) [13] | CD69, CD69 (gene 969) | [14] | [15] | [16] | [17] | [18]

CCOC(=O)CCN(SN(C)C(=O)Oc1cccc2c1OC(C)(C)C2)C(C)C
active: [12] 20 µM | CD38, CD38 (gene 952) 30 µM | CD40, CD40 (gene 958) [13] 29.6 µM | CD69, CD69 (gene 969) 29.3 µM | [14] 32 µM | [15] 27.7 µM | [16] 35.4 µM | [17] 26 µM
inactive: [1] | CD40, CD40 (gene 958) [2] | [3] | [4] | [5] | [6] | [7] | [8] | [9] | [10] | [11] | [18]

Clc1cccc(Cl)c1Cl
inactive: [1] | CD40, CD40 (gene 958) [2] | [3] | [4] | [5] | [6] | [7] | [8] | [9] | [10] | [11] | [12] | CD38, CD38 (gene 952) | CD40, CD40 (gene 958) [13] | CD69, CD69 (gene 969) | [14] | [15] | [16] | [17] | [18]
